# Measurements reported in PubChem BioAssay AID1852 (Sanford-Burnham Center for Chemical Genomics, 2009).
# Screen size: about 2,500 compounds; about 1,100 (44%) were called active.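 The calls were made as follows: active = inhibition above 50% at 4 µM in the single-point screen; inactive = inhibition of 50% or less.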 The set was probably picked from earlier hits. The list shows a part of the results.
# Assay: TNF-a-driven NF-kB reporter inhibitors, primary screen, selectivity assay for NOD1/NOD2 signaling inhibitor project, cell-based, HEK293T NF-kB-Luc, luminescence (AID 1852)
# Settings: TNF-a induced, 14 h, at 4 µM, stronger effect = higher value
row,Compound,inhibition
1,CN1C(=O)/C(=C/c2cccn2-c2ccc3ccccc3c2)C(=O)NC1=S,5.6% (inactive)
2,C[C@]12CCC3C(CCC4=CC(O)CC[C@@]43/C=N/O)C1(O)CCC2C1=CC(=O)OC1 (stereo partly drawn),97.3% (active)
3,O=C(c1ccc(Cl)cc1)C1CCCN(Cc2ccc3ncccc3c2)C1 (stereo not drawn),29.7% (inactive)
4,C=C1C(=O)O[C@@H]2C[C@@H](C)[C@@H]3C=CC(=O)[C@@]3(C)[C@@H](O)[C@H]12,104% (active)
5,CN1C(=O)NC(=O)/C(=C\C=C\c2ccccc2[N+](=O)[O-])C1=O,72.4% (active)
6,O=c1c2ccccc2nc(/C=C/c2ccc3c(c2)OCO3)n1-c1ccccc1,-34.6% (inactive)
7,O=C1NC(=O)N(c2ccccc2)C(=O)/C1=C\C=C\c1ccccc1,45.9% (inactive)
8,Cc1cc(C)cc(N2C(=O)NC(=O)/C(=C/c3cccn3-c3ccc(Cl)cc3)C2=O)c1,-24% (inactive)
9,O=C(c1ccc(Cl)cc1)C1CCCN(Cc2cccc3ncccc23)C1 (stereo not drawn),29.9% (inactive)
10,CCOc1ccc(-c2c(C)n(-c3ccc(OCC)cc3)c3[n+]2CCCCC3)cc1,87% (active)
11,C[C@H]1CCC[C@@H](O)CCC/C=C/c2cc(O)cc(O)c2C(=O)O1,73.6% (active)
12,COc1cccc(N2C(=O)/C(=C/c3ccc(C)o3)C(=O)NC2=S)c1,40.9% (inactive)
13,CCCCN=C[C@]12CCC(O)CC1(O)CCC1[C@@H]2CC[C@]2(C)[C@H](C3C=CC(=O)O3)CCC12O (stereo partly drawn),92.1% (active)
14,C[C@@H]1O[C@@H](O[C@H]2C[C@@H](O)[C@]3(CO)[C@H]4[C@H](O)C[C@]5(C)[C@@H](C6=CC(=O)OC6)CC[C@]5(O)[C@@H]4CC[C@]3(O)C2)[C@H](O)[C@H](O)[C@H]1O,106% (active)
15,CCC(C)C(NC(=O)CCCNC(=O)CCC(=O)OC1O[C@H]2OC3(C)CC[C@H]4[C@H](C)CCC(C1C)C24OO3)C(=O)O (stereo partly drawn),87.7% (active)
16,O=c1[nH]c(=O)n(-c2ccccc2F)c(O)c1/C=C1\C=Nc2ccccc21,14.8% (inactive)
17,CC(=O)OC[C@]12CCC(C)=C[C@H]1O[C@@H]1[C@H](O)[C@@H](OC(C)=O)[C@@]2(C)[C@]12CO2,102% (active)
18,CCn1nc(/C=C/c2ccccc2)nc2c(=O)n(C)c(=O)nc1-2,104% (active)
19,C=C1C(=O)O[C@@H]2C[C@@H](C)[C@@H]3C4OC4C(=O)[C@@]3(C)[C@@H](O)[C@H]12 (stereo partly drawn),96.7% (active)
20,COC(=O)[C@]12OC[C@]34C([C@@H](O)[C@@H]1O)[C@]1(C)CC(=O)C(O)=C(C)[C@@H]1C[C@H]3OC(=O)[C@H](O)[C@@H]24 (stereo partly drawn),76.8% (active)
21,COC1CC(OC2CCC3(C)C(CCC4C3CCC3(C)C(C5=CC(=O)OC5)C(OC(C)=O)CC43O)C2)OC(C)C1OC1OC(COC2OC(CO)C(O)C(O)C2O)C(O)C(O)C1O (stereo not drawn),94.7% (active)
22,C=C1C(=O)O[C@@H]2C[C@@H](C)[C@@H]3C=CC(=O)[C@@]3(C)[C@@H](OC(=O)CC(=O)O[C@H]3[C@@H]4C(=C)C(=O)O[C@@H]4C[C@@H](C)[C@@H]4C=CC(=O)[C@]43C)[C@H]12,103% (active)
23,C=C1C(=O)O[C@H]2C[C@@H](C)[C@@H]3C=CC(=O)[C@@]3(C)C[C@H]12,108% (active)
